The list is not random: actives were taken first. Their share in the collection is about 2.8%.
IP6K1 inh – inhibitors of human IP6K1 | IP6K1 kinase, ADP-Glo luminescence, 2 h; active compounds read low | activity change, % (series mostly up to about 58 µM) | Q92551 | hit rate 0.81% among 140,000 | AID 1645851; in the data active = activity change below about -25%
Target sequence (Q92551 whole entry, looked up): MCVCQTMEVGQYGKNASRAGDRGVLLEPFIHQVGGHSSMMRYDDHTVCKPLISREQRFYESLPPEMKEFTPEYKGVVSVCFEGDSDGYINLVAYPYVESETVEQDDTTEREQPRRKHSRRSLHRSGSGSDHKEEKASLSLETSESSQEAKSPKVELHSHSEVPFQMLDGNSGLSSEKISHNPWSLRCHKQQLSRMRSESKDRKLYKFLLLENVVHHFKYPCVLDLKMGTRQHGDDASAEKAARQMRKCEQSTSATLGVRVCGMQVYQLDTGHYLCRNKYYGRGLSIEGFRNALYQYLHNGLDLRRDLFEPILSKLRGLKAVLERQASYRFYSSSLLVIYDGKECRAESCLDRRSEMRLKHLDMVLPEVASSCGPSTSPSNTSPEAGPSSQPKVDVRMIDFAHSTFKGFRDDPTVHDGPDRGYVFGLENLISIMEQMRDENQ
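ADP-Glo luminescence measures ADP made by human IP6K1 during a 2 h RT reaction with ATP/IP6 (mix at 1.3 mM/130 uM); top library doses 57.5 and 19.1 uM final.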
SNCA expr inhib – reduces expression of the alpha-synuclein gene. HEK-293 SNCA-luciferase knock-in, luminescence, 24 h. Potency, µM (top dose mostly 57.2 µM), usual class: inhibitors. hit rate 0.17% among 140,000. AID 1671194; also: nearly all actives have a fitted effect of over 45% in size
SNCA viab count – reduces viability of HEK-293 SNCA reporter cells; HEK-293-SNCA-luc viability, GF-AFC fluorescence, 24 h; hit rate 0.12% among 150,000; AID 1671193; Potency, µM (top dose mostly 57.1 µM), actives largely listed as cytotoxic; also: nearly all actives have a fitted effect of over 30% in size
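Cytotoxicity counterscreen: after 24 h compound treatment of genome-edited SNCA-luciferase HEK-293 cells, live-cell protease substrate GF-AFC read by fluorescence after 30 min; activity scaled between DMSO (0%) and medium-only (-100%), curves Hill-fitted.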
KDM5B inh – KDM5B demethylase inhibition. Q9UGL1. KDM5B demethylase, FDH-coupled NADH fluorescence (FDH is formaldehyde dehydrogenase). Potency, µM (doses to about 57.7 µM), actives largely listed as inhibitors. hit rate 2.6% among 220,000. AID 1347165; also: nearly all actives have a fitted effect of over 70% in size
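Coupled FDH/NAD⁺ fluorescence readout. KDM5BΔAP 200 nM final; compound titration, 10 min RT preincubation; substrate mix 12.5 µM H3K4me3, 25 µM 2-OG, 50 µM Fe(II), 100 µM ascorbate, 0.25 mM NAD⁺, 0.25 U/mL FDH; ΔRFU over 30 min.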
Numbers stand for hits; i = inactive; ? = inconclusive; nt = no result shown; [ ] = remark or other dose. Unless noted, calls follow the shape of the dose curve; as a rule, active = well fitted curve in the direction sought with a large enough effect; inconclusive = small, poorly fitted or top-dose-only effect, or another doubt; inactive = no such curve, though single readings can be large; an effect the other way counts as inactive or inconclusive.

SMILES | IP6K1 inh | SNCA expr inhib | SNCA viab count | KDM5B inh
O=C(c1ccccc1)N1CCn2c(nn(-c3ccc(C(F)(F)F)cc3)c2=O)C1 | i | i | i | ?
CC(C)c1nc(CNC(=O)c2ccc(N3CCCC(C(N)=O)C3)nc2)no1 (centres undefined) | i | i | i | i
Cc1ccc(CNC(=O)Cn2c(N3CCc4ccccc4C3)nc(C)cc2=O)cc1 | i | ? | ? | 28µM
Cc1ccc(-c2cn3cc(C(=O)NCc4cccs4)nc3s2)cc1 | i | i | i | nt
CCN(CC)CC(=O)N1CCC(C(=O)Nc2ccc(-c3nc4ccccc4o3)cc2)CC1 | i | i | i | 28.2µM
O=C(N[C@@H]1CCOC[C@H]1OCCO)c1cc(C2CC2)nc2ccccc12 | i | i | i | 28.2µM
Cn1c(=O)c2c(nc(NC3CCCCC3)n2Cc2ccccc2F)n(C)c1=O | nt | nt | nt | i
O=C1CCN(C(=O)C2CCC2)CCCC(C(=O)N2CCN(c3ccccn3)CC2)CCN1 (centres undefined) | i | i | i | 22.4µM
COc1ccc(CC(=O)N2CC[C@@H](CC(=O)O)[C@@H](CC3=NCCc4cc(OC)c(OC)cc43)C2)cc1 | i | i | i | 32µM
CCCc1noc(-c2ccn3c(CNC(=O)c4cc(F)ccc4F)nnc3c2)n1 | i | i | i | 31.6µM
COCCN1C(=O)c2ccccc2C(C(=O)NCCc2c[nH]c3ccccc23)C12CCCC2 (centres undefined) | i | i | i | 22µM
COc1ccccc1CNC(=O)C1CCCN(c2nccc(Nc3ccccc3OC)n2)C1 (centres undefined) | i | i | i[12.5 µM] | nt
COc1ccccc1C(=O)Nc1ccnn1C1CCN(c2nccc(N)n2)CC1 | i | i | i | ?
COc1ccc(-c2cc(-c3cccc(C(N)=O)c3)cn3cncc23)cc1 | i | i | i | ?
CCOC(=O)C(Cc1cc(N2CCN(S(=O)(=O)c3c(Cl)cccc3Cl)CC2)ccc1Cl)OC (centres undefined) | i | nt | nt | nt
COc1ccc(-c2nccn3cc(C(=O)O)nc23)cc1 | i | i | i | 28.2µM
O=C(NCc1nnc2ccc(-c3ccccc3)nn12)c1ccccc1F | i | i | i | 28.2µM
O=C(c1ccc(-c2ncc3cnc(C4=CCOCC4)cn23)cc1)N1CC[S+](=O)([O-])CC1 | i | i | i | 35µM
CC(C)Cc1nc(OCC(=O)N2CCCCC2)c(C#N)c2c1CCCC2 | nt | nt | nt | i
O=c1cc(-c2ccccn2)oc2c(NCc3ccccc3)nccc12 | i | i | i | 40µM
CCN(Cc1ccco1)C(=O)[C@@H]1CN(c2ncccn2)C[C@H]1COC | i | i | i | ?
C/C(=N/Nc1ccccc1)C1(C)N(O)C(C)(C)C(c2ccc(C)cc2)=[N+]1[O-] (centres undefined) | nt | nt | nt | i
COc1ccccc1C(=O)NC1CCN(c2cc(-c3cccs3)[nH]n2)C1 (centres undefined) | i | i | ? | 16µM
Cc1cn2nc(-c3nc(C4CCCN(C(=O)Cc5ccsc5)C4)no3)cc2c(=O)[nH]1 (centres undefined) | i | i | i | i
CN(Cc1ncc[nH]1)c1ccc(-c2nc(CCCc3ccccc3)no2)cn1 | i | i | i | ?
SMILES | IP6K1 inh | SNCA expr inhib | SNCA viab count | KDM5B inh
Cc1ccc2c(C(=O)NCCc3cccs3)cc(NC(=O)C3CCC3)cc2n1 | i | i | i | ?
c1cn(-c2ccc3ncsc3c2)c(-c2cc3n(n2)CCCNC3)n1 | i | i | i | 3.5µM
Cc1ccc2c(C(=O)N3CCOCC3)cc(NC(=O)C3CCC3)cc2n1 | i | i | i | 22.4µM
COc1ccccc1-n1cc(-c2nc(C3CCOC3)no2)cn1 (centres undefined) | i | i | i | 28.2µM
N#Cc1cccc(CN2C[C@@H](CO)[C@H](c3ccccn3)C2)c1 | i | i | i | 13µM
CCCCn1c(=O)[nH]c(=O)c2[nH]c(-c3ccc(C#N)cc3)nc21 | nt | nt | nt | i
CC1=C[C@@H](CNC(=O)c2ccccc2)[C@H](C(C)C)C[C@H]1Cc1nc2ccccc2n1C | i | ? | 11.2µM | i
COc1ccc(F)cc1Nc1cnc2ccc(N(C)C)nn12 | i | i | i | 32µM
COc1ccc(-c2cc(-c3cccnc3)c3cncn3c2)cn1 | i | i | i | ?
COc1cccc2c1cc1c(=O)n(CC(=O)N3CCN(c4cc(Cl)ccc4C)CC3)nc(C)n12 | i | i | i | ?
Cc1ccc2c(c1)[C@@H]1[C@H](CO2)CN(CCC#N)C(=O)CCN1[S+](=O)([O-])c1ccccc1 | i | nt | nt | nt
Cn1c(=O)n(Cc2ccccc2F)c(=O)c2c1ncn2Cc1ccccc1 | nt | nt | nt | i
CN1CCN(c2cc(=O)c3ccnc(-c4ccnn4C)c3o2)CC1 | i | ? | i | 40µM
CN(Cc1ccc(F)cc1)c1ccc2ncc(Nc3ccncc3)n2n1 | i | i | i | ?
O=C(NCCc1ccccc1)N1CC(Oc2ccccc2-c2nc(-c3ccccc3)no2)C1 | i | i | i | 25.1µM
COc1ccc(NC(=O)c2ccc(Cn3ccn4nc5c(c4c3=O)CCCC5)cc2)cc1 | i | i | i | i
COc1ccccc1-c1cnc(Nc2ccc(CN3CCN(C)CC3)cc2)c2c1CCO2 | i | i | i | 35.5µM
O=C(N[C@H]1CCN2C(=O)c3cc(-c4ccsc4)ccc3NC(=O)[C@H]12)c1cccs1 | i | i | i | ?
COc1ccc(-c2cc(C(=O)N3CCCC3)ccn2)cc1F | i | i | i | 28µM
COc1nccnc1NC1CCN(C(=O)c2ccco2)CC1 | i | i | i | 25.1µM
CCn1nccc1C(=O)N1CCc2nc3cc(-c4ccccc4Cl)[nH]n3c(=O)c2C1 | i | ? | i | ?
Cc1ccc(CC(=O)NCc2nnc3cc(-c4nc(C(C)C)no4)ccn23)cc1 | i | i | i | 25.1µM
O=C(N1CCCC1)C1(CCO)CCN(c2ncccn2)C1 (centres undefined) | i | i | i | 28µM
Cc1cc(C)cc(-c2ccc(CN3CCCC(NC(=O)Cc4cccc(Cl)c4)C3)cc2)c1 (centres undefined) | i | ? | i | nt
Cc1cc(C)n2nc(C(=O)N3CCC(Cc4cccc(C(N)=O)c4)C3)nc2n1 (centres undefined) | i | i | i | i
SMILES | IP6K1 inh | SNCA expr inhib | SNCA viab count | KDM5B inh
CCN(Cc1ccccc1)C(=O)C(=O)c1c(C)n(C)c2ccccc12 | nt | nt | nt | i
CCOC(=O)C1CCN(C(=O)Cn2nc(C)n3c(cc4c(OC)cccc43)c2=O)CC1 | i | i | i | ?
COc1ccc(-c2cc3c(=O)n(CCNC(=O)c4cccc5[nH]ccc45)ccn3n2)cc1 | i | i | i | 22.4µM
O=C(O)C1(Oc2ccc3ncccc3c2)CCN(Cc2ccncc2)CC1 | i | i | i | 16µM
COc1ncccc1-c1nc(N2CCOCC2)cc2c1CN(CC(F)(F)F)C2=O | i | i | i | ?
Cc1nn(CN2CCN(S(=O)(=O)c3ccc(C(C)C)cc3)CC2)c(=O)c2ccccc12 | nt | nt | nt | i
COc1ncccc1Nc1cnc2ccc(N(C)Cc3ccc(F)cc3)nn12 | i | ? | i | 32µM
CCN(CC)C(=O)Cn1ncc2c([nH]c3ccccc32)c1=O | i | i | i | ?
CC1=C[C@@H](CNc2ccccn2)[C@H](C(C)C)C[C@H]1Cc1nnc(-c2cncn2C)o1 | i | ? | i | 35µM
COCc1cc(=O)n(CC(=O)Nc2cccc(Br)c2)c(N2CCOCC2)n1 | i | i | i | 28µM
CNC(=O)c1ccc(NC(=O)CSCc2csc(-c3ccc(C)cc3)n2)cc1 | nt | nt | nt | i
N#CCCN(CCC#N)C(=O)c1cccs1 | nt | nt | nt | i
O=C(c1cccc2[nH]ccc12)N1CCC2(CC1)CC(Cc1ccc(F)cc1)CCO2 (centres undefined) | i | i | i | nt
